# According to the antibiotic and cytotoxicity screens of Wong et al. (2023):
# About 3,300 (8.5%) of roughly 39,000 compounds were called active. Only a selection was taken, and actives are over-represented in it overall.
# System: HepG2
# Assay: cytotoxicity call (relative viability < 0.9)
# Settings: 10 µM
row,Structure (SMILES),cytotoxicity call
1,C[C@@H]1CN([C@@H](C)CO)C(=O)c2cccc(NC(=O)c3nc4ccccc4s3)c2O[C@@H]1CN(C)CC1CCCCC1,active
2,Cc1ccc(S(=O)(=O)N(C)C[C@H]2Oc3c(NC(=O)NC(C)C)cccc3C(=O)N([C@@H](C)CO)C[C@@H]2C)cc1,inactive
3,Cc1ccc(S(=O)(=O)Nc2ccc3c(c2)C(=O)N([C@H](C)CO)C[C@@H](C)[C@@H](CN(C)Cc2ccccc2)OCCCC[C@@H](C)O3)cc1,inactive
4,C[C@H](CO)N1C[C@H](C)[C@H](CN(C)Cc2ccc(C(F)(F)F)cc2)Oc2ccc(NS(=O)(=O)c3ccc(Cl)cc3)cc2CC1=O,active
5,C[C@@H]1CCCCO[C@H](CN(C)C(=O)Nc2ccc(F)cc2)[C@@H](C)CN([C@H](C)CO)C(=O)c2cc(NC(=O)Nc3ccc(F)cc3)ccc2O1,inactive
6,COc1cccc(-c2cnc3c(c2)C(=O)N([C@H](C)CO)C[C@H](C)[C@H](CN(C)S(=O)(=O)c2cccc(OC)c2)O3)c1,inactive
7,CCOC(=O)c1nonc1N,inactive
8,CC(C)N1C[C@@H](C)[C@H](CN(C)S(=O)(=O)c2ccc(F)cc2)OCCCC[C@H](C)Oc2ccc(NC(=O)Nc3ccccc3)cc2C1=O,inactive
9,Cc1noc(C)c1NC(=O)Nc1ccc2c(c1)C(=O)N([C@@H](C)CO)C[C@H](C)[C@@H](CN(C)C(=O)NC(C)C)O2,inactive
10,COc1ccc(S(=O)(=O)Nc2cccc3c2O[C@@H](CN(C)C(=O)Nc2cccc4ccccc24)[C@H](C)CN([C@@H](C)CO)C3=O)cc1,active
11,N=C(CN1CCCCC1)NO,inactive
12,C[C@@H]1CN([C@H](C)CO)C(=O)Cc2cc(NC(=O)C3CCCCC3)ccc2O[C@H]1CN(C)Cc1ccc(C(F)(F)F)cc1,inactive
13,COc1ccc([C@@H]([C@H](Cc2ccccc2)OC(C)=O)N2C[C@@H]3C(=NO[C@H]3[C@@H](OC(C)=O)c3ccccc3)[C@@H]2Cc2ccccc2)cc1,inactive
14,CC=Cc1ccc2n(c1=O)C[C@@H]1[C@@H](CO)[C@H](C(=O)NCCc3cn(C)cn3)[C@H]2N1C(=O)C1CC1,inactive
15,Cc1ccc(NC(=O)n2c3ccccc3c3ccccc32)cc1,active
16,CN(C)C(=O)CN1CCC2(CC1)CN(CCn1cccn1)C(=O)CO2,inactive
17,CN1CCN(Cc2ccc(NC(=O)Nc3ccc(Oc4cc(NC(=O)C5CC5)ncn4)cc3)cc2C(F)(F)F)CC1,active
18,C[C@@H]1CN([C@H](C)CO)C(=O)c2cc(NC(=O)c3ccncc3)ccc2O[C@@H](C)CCCCO[C@H]1CN(C)C(=O)Nc1cccc2ccccc12,inactive
19,C[C@H]1CN([C@@H](C)CO)C(=O)c2cc(NC(=O)Nc3ccc(F)cc3)ccc2O[C@H]1CN(C)Cc1ccc(C(=O)Nc2ccccc2N)cc1,inactive
20,COc1ccc2c3c([nH]c2c1)[C@@H](CO)N(C[C@]13CCN(CC1)Cc1ccccc1)C(=O)CN1CCOCC1,inactive
21,O=C(C[C@@H]1C=C[C@@H](NS(=O)(=O)c2ccc(F)cc2)[C@@H](CO)O1)NCCN1CCCCC1,inactive
22,CC(C)NC(=O)N(C)C[C@@H]1Oc2c(NC(=O)Nc3ccc4c(c3)OCO4)cccc2C(=O)N([C@H](C)CO)C[C@@H]1C,inactive

row,Structure (SMILES),cytotoxicity call
1,COc1ccc2c3c([nH]c2c1)[C@H](CO)N(C[C@]13CN(Cc2ccccc2F)C1)S(=O)(=O)c1cn(cn1)C,inactive
2,C[C@H]1CN([C@@H](C)CO)C(=O)c2ccccc2-c2ccccc2CO[C@@H]1CN(C)Cc1ccc(Cl)c(Cl)c1,inactive
3,C[C@H](CO)N1C[C@H](C)[C@H](CN(C)Cc2ccc(C(F)(F)F)cc2)Oc2c(NC(=O)Nc3cccc4ccccc34)cccc2C1=O,inactive
4,C[C@@H]1CN([C@@H](C)CO)C(=O)c2c(c3ccccc3n2C)-c2ccccc2CO[C@H]1CN(C)C(=O)CCC(F)(F)F,inactive
5,C[C@@H]1CN([C@@H](C)CO)C(=O)Cc2cc(NC(=O)Nc3ccc4c(c3)OCO4)ccc2O[C@@H]1CN(C)Cc1ccc(Cl)c(Cl)c1,inactive
6,COC(=O)Cc1c(C)[nH]c2ncnn2c1=O,inactive
7,C[C@@H]1CN([C@H](C)CO)C(=O)c2cc(NC(=O)Cc3ccccc3)ccc2O[C@H]1CN(C)Cc1ccc(Oc2ccccc2)cc1,active
8,O=C(C[C@H]1CC[C@@H]2[C@H](COC[C@@H](O)CN2C(=O)C2CC2)O1)NCc1ccncc1,inactive
9,C[C@@H]1CCCCO[C@@H](CN(C)Cc2ccc(C(F)(F)F)cc2)[C@@H](C)CN([C@H](C)CO)C(=O)c2cc(NS(=O)(=O)c3cccs3)ccc2O1,active
10,C[C@H]1CN([C@@H](C)CO)C(=O)c2c(c3ccccc3n2C)-c2ccccc2CO[C@@H]1CN(C)S(=O)(=O)c1ccc(Cl)cc1,active
11,COCC(=O)N1C[C@H](C)[C@H](OC)CN(C)C(=O)c2ccc(NC(=O)Nc3ccccc3)cc2OC[C@H]1C,inactive
12,C[C@@H]1CN([C@H](C)CN(C)C)C(=O)c2cc(NC(=O)Cc3cn(C)c4ccccc34)ccc2O[C@H]1CN(C)S(=O)(=O)c1ccc(Cl)cc1,active
13,COc1ccc(S(=O)(=O)Nc2cccc3c2O[C@H](CN(C)C(=O)Nc2c(C)noc2C)[C@@H](C)CN([C@@H](C)CO)C3=O)cc1,inactive
14,Nc1c(C(=O)O)cnc2nc(N3CCOCC3)nn12,inactive
15,C[C@@H]1CN([C@H](C)CO)C(=O)c2c(c3ccccc3n2C)-c2ccccc2CO[C@@H]1CN(C)Cc1ccc(Oc2ccccc2)cc1,inactive
16,C[C@H]1CN([C@@H](C)CO)C(=O)Cc2cc(NC(=O)CCCCCC(=O)Nc3ccccc3N)ccc2O[C@@H]1CN(C)CC1CCCCC1,inactive
17,C[C@H](CO)N1C[C@H](C)[C@H](CN(C)S(=O)(=O)c2ccccc2)Oc2c(NC(=O)Nc3cccc4ccccc34)cccc2C1=O,inactive
18,Cc1ccc(S(=O)(=O)Nc2ccc3c(c2)CC(=O)N([C@H](C)CO)C[C@@H](C)[C@H](CN(C)S(=O)(=O)c2cn(C)cn2)O3)cc1,inactive
19,NCC[C@H]1CC[C@H](NC(=O)Nc2ccc(F)cc2)[C@H](CO)O1,inactive
20,C[C@@H]1CN([C@@H](C)CO)C(=O)c2cc(NC(=O)Nc3ccc(F)cc3)ccc2O[C@@H](C)CCCCO[C@@H]1CN(C)S(=O)(=O)c1ccc(Cl)cc1,inactive
21,Cc1noc(C)c1NC(=O)N(C)C[C@H]1Oc2ccc(NS(=O)(=O)c3cn(C)cn3)cc2CC(=O)N([C@H](C)CO)C[C@@H]1C,inactive
22,C[C@H](CO)N1C[C@H](C)[C@H](CN(C)S(=O)(=O)c2cccs2)Oc2ccc(NC(=O)Cn3cnnn3)cc2CC1=O,inactive

row,Structure (SMILES),cytotoxicity call
1,C[C@@H]1CN([C@H](C)CO)C(=O)c2cc(NC(=O)Cn3cnnn3)ccc2O[C@H]1CN(C)S(=O)(=O)c1cccs1,inactive
2,CN(C)c1nc(N)nc(CSc2nnnn2C)n1,inactive
3,C[C@H]1CCCCO[C@H](CN(C)CC2CCCCC2)[C@@H](C)CN([C@@H](C)CO)C(=O)c2cc(NC(=O)NC3CCCCC3)ccc2O1,active
4,C[C@@H]1CN([C@@H](C)CO)C(=O)c2cc(NC(=O)Nc3ccc(C(F)(F)F)cc3)ccc2O[C@@H](C)CCCCO[C@@H]1CN(C)S(=O)(=O)c1ccc(F)cc1,inactive
5,COCC(=O)N(C)C[C@@H]1Oc2cc(C#Cc3ccccc3)ccc2S(=O)(=O)N([C@@H](C)CO)C[C@@H]1C,inactive
6,CC(C)N(C[C@H]1O[C@@H](n2cnc3c(N)ncnc32)[C@H](O)[C@@H]1O)[C@H]1C[C@@H](CCc2nc3ccc(C(C)(C)C)cc3[nH]2)C1,active
7,COc1cccc(NC(=O)N(C)C[C@@H]2Oc3cc(C#CC4(O)CCCC4)ccc3S(=O)(=O)N([C@@H](C)CO)C[C@@H]2C)c1,inactive
8,C[C@H](CO)N1C[C@H](C)[C@@H](CN(C)C(=O)C2CCCCC2)OCCCC[C@H](C)Oc2ccc(NC(=O)Nc3ccc(C(F)(F)F)cc3)cc2C1=O,inactive
9,CC(C)CN1C[C@@H]2CCNCC[C@H]2S1(=O)=O,inactive
10,N[C@H]1CCCC[C@@H]1N1C(=O)CSC1=O,inactive
11,CCC/C=C1\OC(=O)c2ccccc21,inactive
12,COc1ccc2c3c([nH]c2c1)[C@H](CO)N(Cc1ccc(cc1)Cl)C[C@]13CCN(CC1)Cc1nccs1,inactive
13,CN(C)C(=O)c1ccc(-c2cccc(-c3nc(C(=O)NC4CCC4)cc4c3[C@@H](CCO)N([S@](=O)C(C)(C)C)C4)c2)cc1,inactive
14,C[C@@H]1CN([C@@H](C)CO)C(=O)Cc2cc(NC(=O)CCCN(C)C)ccc2O[C@@H]1CN(C)Cc1ccc(Oc2ccccc2)cc1,active
15,C[C@]1(C(=O)NCc2ccccc2)c2ccccc2C(=O)N(Cc2ccccc2)[C@H]1c1ccc(COC(=O)NCCCCCC(=O)NO)cc1,inactive
16,C/C=C(\C(C)=N\O)c1ccccc1,inactive
17,COc1ccc(CN(C)C[C@H]2OCCCC[C@@H](C)Oc3ccc(NC(=O)Nc4cccc5ccccc45)cc3C(=O)N([C@@H](C)CO)C[C@@H]2C)cc1,inactive
18,COc1ccccc1CNC(=O)C[C@H]1C[C@H]2c3cc(NC(=O)Nc4ccc(C(F)(F)F)cc4)ccc3O[C@H]2[C@H](CO)O1,inactive
19,C[C@@H]1CN([C@H](C)CO)C(=O)c2cc(NC(=O)Cc3ccccc3)ccc2O[C@@H](C)CCCCO[C@@H]1CN(C)Cc1ccc(C(=O)O)cc1,inactive
20,C[C@@H]1CN([C@@H](C)CO)C(=O)c2cc(NS(=O)(=O)c3ccccc3)ccc2O[C@H]1CN(C)Cc1ccc(-c2ccccc2)cc1,active
21,COc1ccc(S(=O)(=O)N(C)C[C@@H]2OCCCC[C@H](C)Oc3ccc(NC(=O)Nc4ccc(C(F)(F)F)cc4)cc3C(=O)N([C@@H](C)CO)C[C@@H]2C)cc1,active
